Measured values reported in the supplement of paper PMC10127200.
Structures can show the parent of a compound that is named as a salt.

What was measured:
Assay in all cases: Euclidean distance of Cell Painting phenotypic profile (signed KS, 77 features) to DMSO centroid (dimensionless distance); 5 or 10 uM (library dependent); higher = stronger phenotypic change vs DMSO (phenoactivity)
Conditions in all cases: 48 h
[1] = test system: 786-O
Outline: (§1)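 Phenoactivity is computed as Euclidean distance to the median vehicle profile. The profiles, drawn from 77 Harmony features scored as signed Kolmogorov-Smirnov statistics versus same-plate vehicle wells, were corrected for plate position, correlation-weighted and replicate-averaged at the top dose. Stained cells were imaged confocally at 20X (9 fields/well) after 48 h with library compounds at 10 or 5 uM, 0.1% DMSO final, in five cancer lines and a healthy fibroblast line.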

[2] = test system: A549
Outline: as §1

[3] = test system: DU145
Outline: as §1

[4] = test system: FB
Outline: as §1

[5] = test system: HEPG2
Outline: as §1

[6] = test system: OVCAR4
Outline: as §1

SMILES | Euclidean distance [1] | Euclidean distance [2] | Euclidean distance [3] | Euclidean distance [4] | Euclidean distance [5] | Euclidean distance [6]
CN(C)c1cccc(-c2c3c(=O)n(-c4ccccc4Cl)[nH]c3cc(=O)n2C)c1 | 1.01 | 1.99 | 1.08 | 0.844 | 0.852 | 1.39
Cc1ccccc1C(OCCN(C)C)c1ccccc1 (centres undefined) [Orphenadrine Citrate] | 1.08 | 0.794 | 1.23 | 0.881 | 2.08 | 1.07
COCC(=O)Nc1cc(Sc2ccccc2)ccc1N=C(NC(=O)OC)NC(=O)OC [Febantel] | 0.969 | 0.892 | 0.944 | 1.06 | 1.09 | 1.15
CCc1c(C)[nH]c2c1C(=O)C(CN1CCOCC1)CC2 (centres undefined) [Molindone hydrochloride] | 1.11 | 0.479 | 0.934 | 0.703 | 0.317 | 0.874
CN(C)CCC=C1c2ccccc2COc2ccccc21 [Doxepin HCl] | 1.22 | 1.14 | 1.36 | 1.45 | 0.967 | 2.09
O=C(O)CC1CC(c2ccccc2)=NO1 (centres undefined) | 0.76 | 1.81 | 1.27 | 1.31 | 0.596 | 0.844
O=C1Nc2ccc(Cl)cc2[C@@](C#CC2CC2)(C(F)(F)F)O1 [Efavirenz] | 1.21 | 1.3 | 2.23 | 1.28 | 0.747 | 1.1
O=C(CCCN1CCN(c2ccccn2)CC1)c1ccc(F)cc1 [Azaperone] | 0.919 | 0.568 | 0.729 | 0.828 | 0.758 | 1.09
Cc1ncc(CO)c(CO)c1O [Pyridoxine HCl] | 0.686 | 0.861 | 0.642 | 0.7 | 0.426 | 1.11
NC(=O)/C(=C/n1cnc(-c2cc(C(F)(F)F)cc(C(F)(F)F)c2)n1)c1cncnc1 [Eltanexor (KPT-8602)] | 2.1 | 3.48 | 2.69 | 4.12 | 2.35 | 3.66
CN1C(C(=O)Nc2ccccn2)=C(O)c2sccc2S1(=O)=O [Tenoxicam] | 0.866 | 1.16 | 1.02 | 0.733 | 2.05 | 1.22
CNC(=O)c1cc(Oc2ccc(NC(=O)Nc3cc(C(C)(C)C)nn3-c3ccc4ncccc4c3)c(F)c2)ccn1 [DCC-2036 (Rebastinib)] | 2.89 | 3.75 | 4.62 | 2.57 | 2.72 | 2.63
O=C(O)CCNC(=O)c1ccc(/N=N/c2ccc(O)c(C(=O)O)c2)cc1 [Balsalazide disodium] | 0.73 | 0.808 | 0.796 | 0.76 | 0.576 | 0.971
O=C(O[C@@H]1Cc2c(O)cc(O)cc2O[C@@H]1c1cc(O)c(O)c(O)c1)c1cc(O)c(O)c(O)c1 [(-)-Epigallocatechin Gallate] | 0.998 | 0.875 | 1.33 | 1.39 | 1.17 | 0.757
CCC1=C(C)CN(C(=O)NCCc2ccc(S(=O)(=O)NC(=O)N[C@H]3CC[C@H](C)CC3)cc2)C1=O [Glimepiride] | 1.39 | 0.608 | 0.621 | 0.992 | 0.508 | 0.801
Cn1nnnc1SCC1=C(C(=O)O)N2C(=O)[C@@H](NC(=O)[C@H](OC=O)c3ccccc3)[C@H]2SC1 [Cefamandole nafate] | 1.06 | 0.559 | 1.12 | 0.954 | 0.484 | 0.965
CN1C(N)=N[C@](C)(c2cc(NC(=O)c3ccc(F)cn3)ccc2F)CS1(=O)=O [Verubecestat (MK-8931)] | 0.523 | 0.58 | 0.609 | 0.675 | 0.509 | 0.924
CN(C)CC/C=C1/c2ccccc2COc2ccc(CC(=O)O)cc21 [Olopatadine HCl] | 0.847 | 0.745 | 0.865 | 1.38 | 0.686 | 0.734
CCCSc1ccc2[nH]c(NC(=O)OC)nc2c1 [Albendazole] | 2.6 | 2.42 | 2.81 | 2.49 | 2.15 | 2.48
CCN(CC)CC(=O)Oc1ccc(NC(C)=O)cc1 [Propacetamol hydrochloride] | 1.3 | 0.77 | 1.22 | 0.897 | 1.14 | 1.47
CCn1cc(C(=O)O)c(=O)c2cc(F)c(N3CCNCC3)cc21 [Norfloxacin] | 1.28 | 0.791 | 0.924 | 1.26 | 0.65 | 1.01
CC(C)C(=O)Oc1ccc(CO)cc1[C@H](CCN(C(C)C)C(C)C)c1ccccc1 [Fesoterodine Fumarate] | 0.902 | 1.2 | 1.33 | 0.688 | 1.16 | 1.69
COc1cccc(CCc2ccccc2OCC(CN(C)C)OC(=O)CCC(=O)O)c1 (centres undefined) [Sarpogrelate hydrochloride] | 0.73 | 1.36 | 0.739 | 1.27 | 0.99 | 1.63
CCN(CC)C(=S)SSC(=S)N(CC)CC [Disulfiram] | 1.95 | 1.78 | 1.34 | 2.84 | 0.547 | 1.32
N[C@@H](Cc1c[nH]c2ccc(O)cc12)C(=O)O [5-hydroxytryptophan (5-HTP)] | 1.11 | 0.965 | 0.903 | 0.927 | 0.404 | 0.744

SMILES | Euclidean distance [1] | Euclidean distance [2] | Euclidean distance [3] | Euclidean distance [4] | Euclidean distance [5] | Euclidean distance [6]
N#CC[C@H](C1CCCC1)n1cc(-c2ncnc3[nH]ccc23)cn1 | 2.03 | 1.27 | 1.36 | 1.23 | 0.819 | 0.709
CNCCC(Oc1ccc(C(F)(F)F)cc1)c1ccccc1 (centres undefined) [Fluoxetine HCl] | 0.84 | 1.16 | 1.21 | 1.78 | 1.35 | 1.71
CCN(CC)CCNC(=O)c1c(C)[nH]c(/C=C2\C(=O)Nc3ccc(-c4csc(-c5ccccc5)n4)cc32)c1C [Amcasertib (BBI503)] | 5.91 | 5.2 | 7.77 | 5.61 | 2.05 | 2.89
O=C(Nc1nc2cccc(-c3ccc(CN4CCS(=O)(=O)CC4)cc3)n2n1)C1CC1 [Filgotinib (GLPG0634)] | 0.844 | 0.922 | 1.29 | 1.45 | 2.21 | 1.22
Cc1onc(-c2c(F)cccc2Cl)c1C(=O)N[C@@H]1C(=O)N2[C@@H]1SC(C)(C)[C@@H]2C(=O)O [Flucloxacillin sodium] | 1.14 | 0.772 | 1.17 | 1.12 | 0.664 | 1.72
Nc1ccn([C@@H]2CS[C@H](CO)O2)c(=O)n1 [Lamivudine] | 0.725 | 0.508 | 0.589 | 1 | 1.07 | 0.623
Cc1cc(C)c(/C=C2\C(=O)Nc3ccccc32)[nH]1 [Semaxanib (SU5416)] | 2.05 | 1.16 | 1.09 | 1.08 | 0.527 | 0.885
N[C@H](Cc1ccccc1)C(=O)O [D-Phenylalanine] | 1.65 | 1.05 | 0.814 | 0.864 | 0.733 | 0.852
CN(C[C@@H]1COCCO1)S(=O)(=O)Nc1ccc2ccc3ncc(-c4cnn(C)c4)cc3c(=O)c2c1 | 1 | 0.895 | 1.01 | 3.07 | 0.888 | 1
CCC[C@@H](C=O)NC(=O)[C@H](CC(C)C)NC(=O)[C@H](CC(C)C)NC(=O)OCc1ccccc1 | 5.22 | 4.01 | 5.17 | 4.63 | 4.52 | 5.15
C[C@]1(c2nc3c(C(N)=O)cccc3[nH]2)CCCN1 [Veliparib (ABT-888)] | 1.29 | 1 | 0.896 | 1.35 | 0.938 | 1.16
Cc1cc(S(=O)(=O)O)c2c(C)ccc(C(C)C)cc1-2 [Sodium gualenate] | 1.2 | 0.401 | 0.867 | 1.3 | 1.18 | 1.13
Cc1ccc(NC(=O)c2cccc(N(C)C)c2)cc1NC(=O)c1ccc(O)cc1 | 2.67 | 2.66 | 2.38 | 2.03 | 1.55 | 2.26
CN1CCCN=C1/C=C/c1cccs1 [Pyrantel Pamoate] | 1.65 | 0.995 | 0.771 | 1.28 | 0.805 | 1.2
NCc1ccc(S(N)(=O)=O)cc1 [Mafenide Acetate] | 0.874 | 0.744 | 1.24 | 1.07 | 0.456 | 0.942
COC(=O)c1ccc2c(C(=Nc3ccc(N(C)C(=O)CN4CCN(C)CC4)cc3)c3ccccc3)c(O)[nH]c2c1 [Nintedanib Ethanesulfonate Salt] | 3.68 | 3.84 | 2.5 | 4.88 | 3.9 | 4.19
C=CCNC1=C2C[C@@H](C)C[C@H](OC)[C@H](O)[C@@H](C)/C=C(\C)[C@H](OC(N)=O)[C@@H](OC)/C=C\C=C(/C)C(=O)NC(=CC1=O)C2=O | 2.85 | 2.95 | 4.51 | 3.47 | 3.86 | 2.72
Oc1c(Cl)cc(Cl)c2cccnc12 [Chloroxine] | 2.07 | 2.64 | 1.54 | 1.48 | 2.06 | 2.02
CC[C@@H]1C(=O)N(C)c2cnc(Nc3ccc(C(=O)NC4CCN(C)CC4)cc3OC)nc2N1C1CCCC1 | 3.46 | 3.75 | 3.25 | 3.72 | 2.48 | 3.25
COc1cc(CNC(=O)CCCC/C=C\C(C)C)ccc1O [Zucapsaicin] | 0.772 | 0.503 | 0.672 | 0.743 | 0.98 | 1.01
Cc1cc(Nc2ncnc3ccc(-c4ccc(CNCCS(C)(=O)=O)o4)cc23)ccc1Oc1ccn2ncnc2c1 [HER2-Inhibitor-1] | 1.06 | 0.771 | 1.08 | 1.37 | 1.3 | 1.22
O=C(O)c1cc(-c2ccc(F)cc2F)ccc1O [Diflunisal] | 1.47 | 0.745 | 1.05 | 1.06 | 0.706 | 1.71
CC1(C)S[C@@H]2[C@H](NC(=O)Cc3ccccc3)C(=O)N2[C@H]1C(=O)O.CCN(CC)CCOC(=O)c1ccc(N)cc1 [Penicillin G Procaine] | 0.821 | 0.676 | 0.97 | 1.38 | 0.466 | 1.24
CC[C@@H]1/C=C(\C)C[C@H](C)C[C@H](OC)[C@H]2O[C@@](O)(C(=O)C(=O)N3CCCC[C@H]3C(=O)O[C@H](/C(C)=C/[C@@H]3CC[C@H](Cl)[C@H](OC)C3)[C@H](C)[C@@H](O)CC1=O)[C@H](C)C[C@@H]2OC [Pimecrolimus] | 1.47 | 1.85 | 2.17 | 2.13 | 0.886 | 1.29
